Measurements as given in the supplement of paper PMC3545927.
The list shows a part of the results. The true hit rate is not given.

B1: HC2283 (peptide)
chain: CADAEVVTSTAGNASASA
B2: HC1052 (peptide)
chain: CAGNPAIASLAGNASASA
B3: HC402 (peptide)
chain: CARPYCWHYPAGNASASA
B4: HC1744 (peptide)
chain: CAMEECSQILAGNASASA
B5: HC1945 (peptide)
chain: CALCTTPCSGAGNASASA
B6: FS-2163 (peptide)
chain: CARNRRVTRRAGNASASA
B7: FS-2283 (peptide)
chain: CARNRRHIEKAGNASASA
B8: FS-3013 (peptide)
chain: CARNSRFRCRAGNASASA
B9: FS-2162 (peptide)
chain: CARNRRRVCKAGNASASA
B10: FS-2732 (peptide)
chain: CARNRRAFGDAGNASASA
B11: HC550 (peptide)
chain: CAKGKWVPGAAGNASASA
B12: HC131 (peptide)
chain: CAEVVKSTWVAGNASASA
B13: HC142 (peptide)
chain: CAEVVTGTWVAGNASASA
B14: HC2026 (peptide)
chain: CAVVMCSMSYAGNASASA
B15: FS-967 (peptide)
chain: CAVVNTTKRDAGNASASA
B16: FS-1509 (peptide)
chain: CAAKRRTKRDAGNASASA
B17: FS-1579 (peptide)
chain: CAVKKRTKRDAGNASASA
B18: HC1786 (peptide)
chain: CAMEMEECSQAGNASASA
B19: FS-16 (peptide)
chain: CACRARRRRLAGNASASA
B20: HC1753 (peptide)
chain: CAMEECSQRLAGNASASA
B21: FS-135 (peptide)
chain: CALRGRSRRLAGNASASA
B22: FS-109 (peptide)
chain: CAWPTRRRRLAGNASASA
B23: FS-282 (peptide)
chain: CAQGERSRRLAGNASASA
B24: FS-478 (peptide)
chain: CAQDVRCRRLAGNASASA
B25: HC1490 (peptide)
chain: CAIYQCCDLDAGNASASA
B26: HC470 (peptide)
chain: CAPCTINYTIAGNASASA
B27: HC2447 (peptide)
chain: CAEFEVPCHRAGNASASA
B28: FS-1233 (peptide)
chain: CALRQRRRRLAGNASASA
B29: FS-1204 (peptide)
chain: CAGRGRRRRLAGNASASA
B30: FS-1193 (peptide)
chain: CAEPARRRRLAGNASASA

Target: furin, P09958
Sequence (P09958 whole entry): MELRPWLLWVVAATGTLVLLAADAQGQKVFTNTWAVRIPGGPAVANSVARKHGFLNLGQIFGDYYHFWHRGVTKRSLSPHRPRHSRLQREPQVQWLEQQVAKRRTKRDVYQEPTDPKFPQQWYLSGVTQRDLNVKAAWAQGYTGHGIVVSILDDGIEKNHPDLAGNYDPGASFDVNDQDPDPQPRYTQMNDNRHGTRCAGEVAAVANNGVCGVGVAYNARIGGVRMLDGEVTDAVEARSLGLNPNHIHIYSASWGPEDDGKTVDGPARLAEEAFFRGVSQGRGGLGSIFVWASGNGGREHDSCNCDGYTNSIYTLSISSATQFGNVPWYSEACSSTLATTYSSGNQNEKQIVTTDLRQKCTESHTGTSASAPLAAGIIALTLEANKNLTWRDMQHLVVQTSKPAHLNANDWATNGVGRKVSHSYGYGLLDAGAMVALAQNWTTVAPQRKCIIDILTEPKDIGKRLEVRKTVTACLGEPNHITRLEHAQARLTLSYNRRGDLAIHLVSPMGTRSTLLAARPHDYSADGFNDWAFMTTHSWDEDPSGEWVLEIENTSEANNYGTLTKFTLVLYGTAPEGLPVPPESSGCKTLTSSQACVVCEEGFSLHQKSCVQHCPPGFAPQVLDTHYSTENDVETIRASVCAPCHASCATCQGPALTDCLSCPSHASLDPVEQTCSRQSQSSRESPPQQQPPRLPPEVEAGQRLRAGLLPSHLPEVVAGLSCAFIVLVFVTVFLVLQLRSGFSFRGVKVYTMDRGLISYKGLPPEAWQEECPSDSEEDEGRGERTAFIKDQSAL
Assay: furin cleavage Z-score vs untreated control; higher = more cleavage, active = 3.5 or more, inactive = 1 or less, 8 variable residues between constant flanks
Outline: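 Peptides 8 residues long, fused to a cDNA oligonucleotide, were fixed to magnetic beads by the N-terminus and exposed to purified furin. The 0.01 ml reactions contained 50 mM HEPES pH 7.5 with CaCl2 and NaCl at 1:10 enzyme:substrate and ran 7.5, 15 or 30 min. For the cleavage Z-score, log counts of sequenced released DNA were compared with furin-free reactions, lowess-adjusted and scaled by median absolute deviation.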

Sequence | furin cleavage Z-score (7.5 min) | furin cleavage Z-score (15 min) | furin cleavage Z-score (30 min)
B1 | -0.438 (inactive) | 0.612 (inactive) | 0.657 (inactive)
B2 | -0.886 (inactive) | -0.0897 (inactive) | -0.877 (inactive)
B3 | -0.0981 (inactive) | -0.342 (inactive) | -1.07 (inactive)
B4 | 0.778 (inactive) | 0.663 (inactive) | 0.94 (inactive)
B5 | 0.463 (inactive) | -0.673 (inactive) | -0.438 (inactive)
B6 | 10.8 (active) | 11.8 (active) | 10.4 (active)
B7 | 6.22 (active) | 6.56 (active) | 6.5 (active)
B8 | 0.23 (inactive) | 0.474 (inactive) | 0.565 (inactive)
B9 | -0.833 (inactive) | -0.214 (inactive) | 0.898 (inactive)
B10 | 6.61 (active) | 9.22 (active) | 8.81 (active)
B11 | 0.591 (inactive) | -0.0194 (inactive) | 1.21
B12 | -2.1 (inactive) | -0.614 (inactive) | -0.545 (inactive)
B13 | -0.000356 (inactive) | -0.439 (inactive) | 1.54
B14 | -0.445 (inactive) | 0.764 (inactive) | 0.688 (inactive)
B15 | 0.253 (inactive) | 1.14 | 0.849 (inactive)
B16 | 13.3 (active) | 12.3 (active) | 8.72 (active)
B17 | 13.7 (active) | 14.1 (active) | 11.3 (active)
B18 | 0.949 (inactive) | -0.743 (inactive) | 0.205 (inactive)
B19 | 9.49 (active) | 9.51 (active) | 8.36 (active)
B20 | 0.426 (inactive) | -0.514 (inactive) | 1.09
B21 | 3.28 | 5.92 (active) | 6.35 (active)
B22 | 8.56 (active) | 10.6 (active) | 9.39 (active)
B23 | 0.753 (inactive) | 4.38 (active) | 1.23
B24 | 1.46 | 1.58 | 0.0369 (inactive)
B25 | -1.27 (inactive) | -0.493 (inactive) | -0.515 (inactive)
B26 | -0.109 (inactive) | -0.36 (inactive) | -0.753 (inactive)
B27 | 1.12 | 0.425 (inactive) | 0.814 (inactive)
B28 | 7.25 (active) | 8.53 (active) | 7.51 (active)
B29 | 0.638 (inactive) | 1.19 | 1.19
B30 | 3.5 (active) | 3.06 | 4.29 (active)
